Screens as filed in PubChem BioAssay.
A selection: hits, their analogues and other compounds. The true share with any hit is near 1%.
GALK inhibitor: blocks human galactokinase activity; Potency, µM (highest dose often 57.5 µM), for inactives: at the top dose activity change, negative = inhibition, actives largely listed as inhibitors; P51570; hit rate 0.007% among 270,000; Purified GALK, Kinase-Glo residual ATP luminescence
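The enzyme phosphorylates galactose (100 uM) using ATP (35 uM); inhibition is detected as higher residual ATP, quantified by bioluminescence after 1 h reaction at room temperature, pH 8.0.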
RGS4 inh: blocks human RGS4-accelerated GTP hydrolysis; Transcreener GDP fluorescence polarization, RGS4-accelerated GTP hydrolysis; P49798; Potency, µM (top dose mostly 114 µM), inactives show top-dose activity change, negative = inhibition, hits mostly inhibitors; hit rate 0.039% among 390,000; also: nearly all actives have a fitted effect of over 75% in size
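MLSMR compounds (23 nl, pin-transferred) preincubated 10 min at room temperature with a 500nM (2x) first reagent, then RGS4 at 900nM (2x) plus Transcreener GDP mix added; fluorescence polarization (620/688 nm) read before and after 90 min at 30 °C.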
Eya2 inh: blocks the phosphatase activity of human Eya2; recombinant Eya2, OMFP fluorescence dephosphorylation (OMFP is methylfluorescein phosphate); O00167; hit rate 0.006% among 330,000; Potency, µM (titrated, usually from 76.9 µM), for the others: at the highest dose activity, negative = inhibition, hits mostly inhibitors; AID 488837
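Eya2 protein (added as 0.2 uM solution) was preincubated with compound for 10 min at ambient temperature in 50 mM HEPES pH 7.5, 50 mM NaCl, 5 uM MgCl2, 0.05% BSA, 1 mM DTT. OMFP (added at 50 uM) then reacted 10 min; fluorescence read at 485/525 nm.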
TrxR1 inh: inhibitors of rat thioredoxin reductase 1. O89049. recombinant rTrxR1, NADPH fluorescence consumption, selenite substrate. Potency, µM (highest dose often 114 µM), inactives show top-dose activity change, negative = inhibition, usual class: inhibitors. hit rate 1% among 390,000. AID 588453; also: nearly all actives have a fitted effect of over 65% in size
Target sequence (O89049 whole entry, looked up): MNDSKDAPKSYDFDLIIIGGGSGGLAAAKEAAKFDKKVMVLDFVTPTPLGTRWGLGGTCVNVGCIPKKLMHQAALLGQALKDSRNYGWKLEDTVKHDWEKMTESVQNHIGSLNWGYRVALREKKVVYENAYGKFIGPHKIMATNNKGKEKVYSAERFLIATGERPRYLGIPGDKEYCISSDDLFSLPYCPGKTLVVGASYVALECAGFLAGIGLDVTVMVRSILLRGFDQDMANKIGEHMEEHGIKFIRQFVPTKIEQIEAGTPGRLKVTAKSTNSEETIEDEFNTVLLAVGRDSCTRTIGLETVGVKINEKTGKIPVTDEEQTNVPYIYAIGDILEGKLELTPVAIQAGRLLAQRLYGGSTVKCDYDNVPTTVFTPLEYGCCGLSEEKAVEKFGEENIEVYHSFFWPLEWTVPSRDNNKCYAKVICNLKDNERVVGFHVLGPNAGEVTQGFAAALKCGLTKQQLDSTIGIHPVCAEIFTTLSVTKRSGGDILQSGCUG
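Rat TrxR1 (90 nM in the dispensed reagent) was pre-reduced with 400 uM NADPH for 5 min at room temperature, then incubated with compound for 15 min. After 400 uM selenite was added, NADPH fluorescence (Ex 340/Em 450 nm) was followed for 8 min.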
TrxR1 substrate: is turned over as a substrate by rat TrxR1 | hit rate 0.01% among 390,000 | AID 588456 | Potency, µM (titrated, usually from 114 µM), inactives show at the highest dose activity change, negative = substrate turnover | purified TrxR1 substrate turnover, NADPH consumption readout; also: nearly all actives have a fitted effect of over 50% in size
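Rat TrxR1, dispensed at 90 nM, was prereduced with 400 uM NADPH (final) for 5 min at ~22 deg C, then incubated with compound 15 min before 400 uM selenite. A first-read NADPH fluorescence drop versus no-compound background flagged substrates.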
USP2a block: inhibitors of human ubiquitin-specific protease USP2a | O75604 | USP2 core, Ub-CHOP2 coupled fluorogenic reporter, 485/531 | Potency, µM (doses to about 38.3 µM), for inactives: at the highest dose activity change, negative = inhibition, actives largely listed as inhibitors | hit rate 0.01% among 330,000;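 also: plate controls were DMSO wells for no effect and full inhibition by NEM control for full effect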
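Cell-free coupled assay: 10nM USP2 core preincubated 30min RT with compound in Tris-HCl pH 8.0/CaCl2/CHAPS buffer, then 25nM Ub-CHOP2 and 25nM reporter substrate; fluorescence (Ex 485/Em 531) read after 60min RT, normalized to NEM inhibition, concentration-response curves fitted.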
* hit, by the source's call; ? = inconclusive; . = no result shown; ! = a repeat was not active; [ ] = dose if it differs, or a comment. Calls follow the shape of the dose curve; as a rule, active = well fitted curve in the direction sought with a large enough effect; inconclusive = small, poorly fitted or top-dose-only effect, or another doubt; inactive = no such curve, though single readings can be large; an effect the other way counts as inactive or inconclusive. Unless noted, % is scaled to controls: 0 for no effect and ±100 for the full control effect; potency is read from the fitted curve at half-maximal effect.

SMILES	GALK inhibitor	RGS4 inh	Eya2 inh	TrxR1 inh	TrxR1 substrate	USP2a block
O=C1c2ccccc2NC(c2ccc(-c3cccc(F)c3)o2)N1O (stereo not drawn)	.	-26.6%	9.6%	-27.0%	-1.2%	-0.1%
O=[N+]([O-])c1cc(Br)cc(C=Nc2ccc3c(c2)OCO3)c1O	4.6%	?	22.1%	44.7µM*	-14.0%	-3.0%
Cc1cc(NS(=O)(=O)c2ccc(NC(=S)NC(=O)c3ccc(C(C)(C)C)cc3)cc2)no1	.	?	-5.5%	44.7µM*	2.9%[0.457 µM]	-0.4%
COc1ccc(C(C2C(=O)CC(C)(C)CC2=O)C2C(=O)CC(C)(C)CC2=O)cc1CO	3.4%	?	-3.3%	8.91µM*	-3.6%	3.1%
CCOC(=O)c1ccc2c(c1)C1C=CCC1C(C(=O)OCC)N2 (stereo not drawn)	5.6%	?	4.4%	39.8µM*	2.4%	-1.9%
C=CCn1c(SC(C)C#N)nc2ccccc2c1=O (stereo not drawn)	.	-9.7%	.	6.9%	9.4%[0.0914 µM]	.
Cc1ccccc1-c1nc(CS(=O)(=O)CC(=O)NCCCN2CCOCC2)c(C)o1	-2.8%	7.7%	1.9%	8.6%	-1.2%	4.2%
O=[N+]([O-])c1cc(-c2ncccn2)c([N+](=O)[O-])s1	.	?	-10.0%	2µM*	-16.5%	-1.2%
CCOc1ccc(NCc2cccn2-c2nnc(N3CCC(C(=O)NCCc4ccc(OC)c(OC)c4)CC3)s2)cc1	.	32.1%	.	4.2%	-9.3%	.
COc1ccc(COC[C@H](C)[C@H](O)[C@@H](C)[C@H]2OC(=O)[C@@H]2C)cc1	.	24.0%	.	7.94µM*!	-3.4%	.
CCCS(=O)(=O)c1c(S(=O)(=O)CCC)c2c(C)cccn2c1C(=O)OC	.	4.8%	-9.4%	25.1µM*	14.4%	3.1%
Cc1[nH]c2ccccc2c1C(C[N+](=O)[O-])c1ccco1 (stereo not drawn)	-1.4%	-35.6%	-8.5%	12.6µM*	1.8%	1.0%
COCCCCOc1cc2nc(N3CCCN(C)CC3)nc(NC3CCN(C)CC3)c2cc1OC	.	.	.	-33.4%	138.5%	.
COc1ccc(S(=O)(=O)Nc2cc(Sc3ncn[nH]3)c(O)c3ccccc23)cc1	-0.7%	?	6.9%	?	50.1µM*	3.9%
O=c1[nH]c(=S)[nH]c2n[nH]nc12	.	.	.	?	-6.0%	.
Cc1ccc(/C=C2\SC(=S)N(/N=C/c3cc([N+](=O)[O-])ccc3O)C2=O)o1	-12.3%	?	6.4%	22.4µM*	-14.3%	?
Cc1cc2nccc(C)c2cc1C	.	.	.	12.1%	2.4%	.
O=C(CN1C(=O)COc2ccc(S(=O)(=O)N3CCCC3)cc21)NCCc1ccc(Cl)cc1	.	-4.0%	.	6.6%[57.1 µM]	-2.7%[57.1 µM]	.
O=C(N/N=C/c1ccc([N+](=O)[O-])o1)c1ccncc1	0.3%	-7.0%	?	-69.5%	-20.4%	8.6%
Cc1ccc2ccc(C(Nc3cccc(C(F)(F)F)c3)c3cccnc3)c(O)c2n1 (stereo not drawn)	15.1%	-7.0%	3.8%	?	-3.8%[57.1 µM]	2.8%
CCN(Cc1ccncc1)Cc1c(O)ccc2cc(Br)ccc12	-0.6%	?	-6.3%	7.94µM*	8.6%[57.1 µM]	-3.3%
Oc1c(I)cc(Cl)c2cccnc12	.	?	-2.1%	7.94µM*	3.1%	0.5%
O=C(/C=C/c1ccco1)Nc1ccc(F)cc1	.	-21.1%	-20.9%	?	1.0%[57.1 µM]	-1.1%
CCN(CC)C(=O)Cc1c(OC)ccc2cc(Br)ccc12	-2.4%	-14.3%	-3.2%	-5.8%	-5.4%	7.5%
CC(C)(C)c1cc(CN(CCO)CCO)cc(C(C)(C)C)c1O	-1.6%	?	-13.3%	3.55µM*	0.0%	-0.1%
Cc1oc(-c2cccs2)nc1CS(=O)CC(=O)NCCc1ccccc1 (stereo not drawn)	1.9%	-18.3%	3.1%	5.62µM*	11.4%[57.1 µM]	2.8%
